SF-1 inh – inhibitors of human SF-1, primary screen, cell-based, CHO-K1, Gal4-SF-1 LBD, luciferase luminescence; Steroidogenic factor 1 (Homo sapiens), Q13285; CHO-K1 Gal4-SF-1 LBD luciferase reporter; inhibition, % at 10 µM; hit rate 0.55% among 65,000;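 active means inhibition above the mean inhibition of all tested compounds plus 3 SD, cut at about 48% in these data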;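 further: 0% = SF-1 transfected cells with DMSO and 100% = mock-transfected cells lacking SF-1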
The depositor's hits bear a star. Only a selection was taken, and hits are over-represented in it overall.

Screening COc1cc2nc(CN3CC=C(c4ccccc4)CC3)[nH]c(=O)c2cc1OC returned SF-1 inh 87.7*.
`CN(C)c1ccc(NC(=O)CN2C(=O)CN=C(c3ccccc3)c3ccccc32)cc1` gave SF-1 inh -9.0.
O=C1CC(=O)N(c2ccc(Cl)cc2Cl)C(=O)N1 was read as SF-1 inh -5.6.
CCn1nc(-c2cccs2)nc2c(=O)n(C)c(=O)nc1-2 was read as SF-1 inh 96.0*.
`O=c1c2ccccc2[nH]c(=S)n1-c1ccc2c(c1)OCO2` gave SF-1 inh 8.0.
Cc1cccc(-n2c(CN3C(=O)c4ccccc4C3=O)nc3ccccc3c2=O)n1 was read as SF-1 inh -1.4.
Screening CCCCn1c(=O)c(C(=O)Nc2cnccn2)c(O)c2ccccc21 returned SF-1 inh 14.5.
COc1ccccc1-n1c(-c2ccoc2)nc2ccccc2c1=O was read as SF-1 inh 4.4.
`C=CCN1C(=O)CSc2ccc(C(=O)N3CCC4(CC3)OCCO4)cc21` gave SF-1 inh 12.1.
COCCCn1c(N)c(C(=O)NCCC(C)C)c2nc3ccccc3nc21 was read as SF-1 inh 2.7.
